A selection: hits, their analogues and other compounds. The true share with any hit is near 8.3%.
HCV inh – blocks hepatitis C virus; Huh7.5.1 HCVcc-Cre infection, luciferase reporter, 44 h; Potency, µM (titrated, usually from 41.8 µM), for the others: top-dose activity change, negative = inhibition, usual class: inhibitors; hit rate 3.4% among 340,000; AID 651820; also: potency is read from the fitted curve at half-maximal effect
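Infectious HCV cell culture screen: compound-treated cells (1,000/well, pre-plated 4 h) are infected with HCVcc-Cre at roughly 0.5 moi and grown 44 h. Infection is quantified by luciferase signal after 15 min substrate incubation at room temperature.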
HCMV inh – blocks human cytomegalovirus replication; HFF cells, HCMV-luciferase reporter, 72 h; hits give low values; activity change, negative = inhibition, % at 57.5 µM; hit rate 4.5% among 410,000; in the data active = activity change below about -60%; inconclusive = no clear call, values can overlap the other calls; inactive = above about -39%
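Compounds were evaluated in HFFs infected with an HCMV luciferase reporter virus (MOI 1 PFU/cell). Luciferase in lysates collected 72 h post infection served as the replication measure.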
Giardia FBPA inh – Giardia lamblia aldolase inhibition; Potency, µM (top dose mostly 59.6 µM), for the others: top-dose activity, negative = inhibition, most hits filed as inhibitors; purified Giardia FBPA; hit rate 0.71% among 290,000; A8B2U2; also: potency is read from the fitted curve at half-maximal effect; nearly all actives have a fitted effect of over 55% in size
Target sequence (A8B2U2 whole entry, looked up): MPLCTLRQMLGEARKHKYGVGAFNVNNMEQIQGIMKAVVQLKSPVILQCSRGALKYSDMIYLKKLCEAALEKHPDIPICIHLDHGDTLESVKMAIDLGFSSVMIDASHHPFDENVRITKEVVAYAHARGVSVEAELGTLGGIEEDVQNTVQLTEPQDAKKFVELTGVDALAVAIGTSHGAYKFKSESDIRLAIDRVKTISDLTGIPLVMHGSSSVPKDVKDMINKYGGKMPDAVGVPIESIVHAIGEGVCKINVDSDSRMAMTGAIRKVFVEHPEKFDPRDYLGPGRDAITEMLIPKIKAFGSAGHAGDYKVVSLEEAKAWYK
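40 nM FBPA preincubated 10 min at RT with compound (up to 57.5 uM final), then substrate plus GAPDH/TPI/NAD/arsenate coupling and diaphorase/resazurin added. Fluorescence read after 20 min at RT, 525/598 nm.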
FMDV inh – blocks foot and mouth disease virus. FMDV antiviral cell-based qHTS. Potency, µM (series often up to 57.9 µM), without a hit: at the highest dose activity change, negative = inhibition, usual class: inhibitors. hit rate 1.2% among 410,000. AID 1159524; calls by dose curve; tested in HEK293T cells; also: read-out not given here; potency is read from the fitted curve at half-maximal effect; nearly all actives have a fitted effect of over 45% in size
MARV entry inh – blocks Marburg virus binding to or entry into cells | hit rate 1.8% among 300,000 | Marburg virus pseudotyped entry inhibition, cell reporter | AID 540276 | Potency, µM (titrated, usually from 37.8 µM), for the others: top-dose activity change, negative = inhibition, hits mostly inhibitors; calls by dose curve; tested in HEK293 cells; also: potency is read from the fitted curve at half-maximal effect
LASV entry inh – inhibitors of Lassa virus binding or cell entry. Lassa virus pseudotype entry inhibition, cell reporter. Potency, µM (highest dose often 37.9 µM), inactives show at the highest dose activity change, negative = inhibition, usual class: inhibitors. hit rate 1.2% among 300,000. AID 540256; calls by dose curve; tested in HEK293 cells; also: potency is read from the fitted curve at half-maximal effect; nearly all actives have a fitted effect of over 50% in size
* hit, by the source's call; ? = inconclusive; . = no result shown; [ ] = dose if it differs, or a comment. Unless noted, calls follow the shape of the dose curve; as a rule, active = well fitted curve in the direction sought with a large enough effect; inconclusive = small, poorly fitted or top-dose-only effect, or another doubt; inactive = no such curve, though single readings can be large; an effect the other way counts as inactive or inconclusive. % is scaled to controls: 0 for no effect and ±100 for the full control effect.

SMILES	HCV inh	HCMV inh	Giardia FBPA inh	FMDV inh	MARV entry inh	LASV entry inh
COc1cc(Nc2c3c(nc4ccccc24)CCC3)cc(OC)c1OC	?	-75*	5%	-15%	?	-21%
Cc1nn(-c2ccccc2)c(C)c1C(=O)OCC(=O)NC(=O)NC1CCCC1	8.9µM*	-19	3%	0%	-20%	-16%
COc1ccc(-c2nc(Cn3c(SCc4ccc(C)cc4)nc4cccnc43)c(C)o2)cc1OC	.	-98*	.	-9%	.	?
CC(C#N)Sc1ccc(S(=O)(=O)N(C)C2CCCCC2)cn1 (stereo not drawn)	7%	-62*	.	-14%	.	.
CCC(=O)N1CCN(c2ccc(NC(=O)c3ccc4c(c3)OCO4)cc2)CC1	-14%	108	1%	-8%	?	5%
COc1ccc2c(c1)CCCC1(CCCO2)CCCO1 (stereo not drawn)	.	8	.	.	.	.
COc1ccc(-n2ncc(C(=O)NCc3cccs3)c2C2CCN(C(=O)OC(C)(C)C)CC2)cc1	.	0	.	18%	.	?
CC(=O)c1cn(CC(=O)Nc2ccccc2)c2ccccc12	?	-73*	1%	?	?	?
Nc1nccc(-c2ccc(-n3cnc4ccccc43)cc2)n1	-7%	-70*	4%	14%	?	22%
Cc1ccc(Nc2c(-c3ccccn3)nc3ccc(C)cn23)cc1	?	0	-3%	?	.	.
O=C(Nc1ccc(Cl)cc1)C1CCN(S(=O)(=O)c2ccc(Br)s2)CC1	.	-96*	.	?	-15%[46.1 µM]	?
O=C(N/N=C/c1ccncc1)c1cc(Br)ccc1OCc1ccccc1	8.9µM*	-22	2%	-16%	?	0%
COc1ccc(/C=N/Nc2nnc(Cc3ccc(OC)c(OC)c3)c(=O)[nH]2)cc1OC	?	-26	-7%	23%	-47%	?
C/C(N)=C(/C#N)C(=O)COc1ncnc2ccccc12	21%	14	-1%	10%	23%	8%
O=C(Cn1cnc2c(cnn2-c2ccccc2)c1=O)N1CCCc2ccccc21	?	?	5%	?	7.3µM*	?
Cc1cc2c(cc1C)CSC(c1ccc(O)cc1)SC2	1%	-15	-2%	-10%	-1%	?
COc1cc(C(=S)N2CCN(C(c3ccccc3)c3ccccc3)CC2)cc(OC)c1O	11µM*	-27	7%	-34%	.	.
Oc1c(C(c2ccccn2)N2CCC(Cc3ccccc3)CC2)cc(Cl)c2cccnc12 (stereo not drawn)	18µM*	-90*	?	22µM*	?	?
CC(=O)OC1CCC2(C)C(=CCC3C2CCC2(C)C3CC3OC4(CCC(C)CN4)C(C)C32)C1 (stereo not drawn)	7%	-24	-2%	-16%	.	.
FC(F)(F)c1nc(N2CCCC2)ncc1-c1nnnn1-c1ccccc1	11µM*	-72*	0%	18µM*	-16%	-1%
COc1ccc(C(CCN2CCOCC2)c2c(OC)cc(OC)c3ccc(=O)oc23)cc1 (stereo not drawn)	2.8µM*	-19	.	7%	.	.
CN(Cc1ccc(F)cc1)C(=O)c1cccc(S(=O)(=O)N2CCN(c3ccc(F)cc3)CC2)c1	10µM*	-38	.	?	?	?
CNC(C)Cc1ccc(OC)cc1 (stereo not drawn)	.	4	-3%	.	.	.
Cc1ccc(CNC(=O)c2cc3c(C)nc4ccccc4c3o2)cc1	?	-70*	0%	13µM*	.	.
O=c1cc(-c2ccccc2)oc2c(O)c(O)ccc12	.	.	7.9µM*	-7%	.	.
SMILES	HCV inh	HCMV inh	Giardia FBPA inh	FMDV inh	MARV entry inh	LASV entry inh
Cc1ccc(C(=O)/C=C/c2cn(CC(O)CN3CCc4ccccc43)c3ccccc23)cc1 (stereo not drawn)	.	-74*	.	-5%	?	?
Cc1ccccc1NS(=O)(=O)c1ccc(C(=O)NCC2(N3CCOCC3)CCCCC2)cc1	-26%	-6	.	-2%	.	.
O=C(CCN1C(=O)C2C3C=CC(C4CC34)C2C1=O)OCC(=O)c1ccccc1 (stereo not drawn)	11%	-83*	.	-12%	4%	14%
Nc1nonc1-n1nnc(C(=O)N/N=C/c2c(F)cccc2Cl)c1-c1ccc2c(c1)OCO2	22%	0	.	8%	.	.
COc1ccc(/C=N/n2c(SC)nnc2-c2ccccc2)cc1C	-11%	-9	16%	-21%	?	?
COc1cc(CC(NC(C)=O)C(=O)NC2CCN(S(=O)(=O)c3ccc(NC(C)=O)cc3)CC2)cc(OC)c1 (stereo not drawn)	7%	-72*	7%	0%	11%[46.1 µM]	.
COc1ccc(-c2ccc(C3C4C=CCCC4(C)C(=O)N3Cc3ccccc3)c(F)c2)cc1 (stereo not drawn)	.	.	-3%	.	.	.
CCc1ccc(C(=O)CN(C#N)c2nc(C)cc(C)n2)cc1	?	?	8%	-11%	11µM*	?
O=C(COc1ccc(-c2ccccc2)cc1)N/N=C/c1cc(O)ccc1Br	-15%	-61*	-3%	-17%	6%	1%
O=C(NC1CCN(Cc2ccccc2)C1)c1cc(COc2ccc(F)cc2F)on1 (stereo not drawn)	-17%	-102*	2%	-10%	.	.
CCN(c1ccccc1)S(=O)(=O)c1ccc2[nH]cc(C(=O)NC3CCCCC3)c(=O)c2c1	.	-102*	.	-24%	.	?
Cc1ccc(-c2cn3nc(C)c(C)nc3n2)cc1	-2%	-24	-10%	-79%	0.28µM*	?
Clc1cccc(-n2cc(-c3ccccc3)c3c(NC4CCCC4)ncnc32)c1	.	-24	.	-24%	.	13%[46.1 µM]
Cc1c(-c2nsc(NC(=O)c3cccs3)n2)nnn1-c1ccc(F)cc1	.	23	.	17%	.	-2%[46.1 µM]
CN1CCN(c2ncc3nc(-c4cccs4)c(=O)n(CCc4ccccc4)c3n2)CC1	.	.	5%	-18%	.	.
Cc1oc(-c2ccc3c(c2)OCCO3)cc1C(=O)NC(CCC(=O)O)C(=O)O (stereo not drawn)	-7%	52	12%	41%	-22%	-22%
CCOc1ccc(N(C)S(=O)(=O)c2cc(-c3cc(C)no3)ccc2OC)cc1	?	?	-10%	-15%	.	?
CCOc1cc(CNCCc2ccc(S(N)(=O)=O)cc2)ccc1OCc1ccc(Cl)cc1	?	-103*	-6%	?	?	?

Source: PubChem
